According to PubChem BioAssay AID1159580 (chemical genetic matrix, 2015):
Several values for one entry are separate records, joined by “and”; a condition that tells them apart may be missing. Equal entries are not always repeated. The whole screen tested about 5,500 compounds, of which about 2,000 (36%) were called active. Inconclusive results (about 18%) are left out. Cut-off read from the data, not from the text of the source: active = normalized growth mostly below about 0.91 (no sharp cut-off); inconclusive = no clear call, values can overlap the other calls; inactive = mostly above about 0.92. The list shows a part of the results.

Experiment: chemical genetic growth profiling, strain panel (AID 1159580);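 note: tested at 20 µM; growth read once vehicle control cultures reached saturation at 30 °C; 1 = growth at the plate median or of vehicle wells; lower values mean less growth of the strain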
Conditions: S. cerevisiae deletion strains, growth OD

Measured: normalized growth

COc1ccc(C2C(=O)c3ccccc3C2=O)cc1
inactive: locus YAL013W, strain DEP1, stronger effect = lower value 0.997 | locus YAL021C, strain ccr4, stronger effect = lower value 1.01 | locus YAL026C, strain drs2, stronger effect = lower value 0.983 | locus YAL030W, strain snc1, stronger effect = lower value 1 | locus YBL061C, strain skt5, stronger effect = lower value 1.01 | locus YBR009C, strain hhf1, stronger effect = lower value 0.998 | locus YBR021W, strain FUR4, stronger effect = lower value 1.01 | locus YBR023C, strain chs3, stronger effect = lower value 1.01 | locus YBR171W, strain sec66, stronger effect = lower value 0.978 | locus YBR229C, strain ROT2, stronger effect = lower value 1 | locus YBR231C, strain swc5, stronger effect = lower value 1.02 | locus YBR279W, strain paf1, stronger effect = lower value 1.01 | locus YCL011C, strain gbp2, stronger effect = lower value 0.979 | locus YCL016C, strain dcc1, stronger effect = lower value 1.03 | locus YCL029C, strain bik1, stronger effect = lower value 0.983 | locus YCL069W, strain vba3, stronger effect = lower value 0.986 | locus YCR088W, strain abp1, stronger effect = lower value 0.999 | locus YDL005C, strain med2, stronger effect = lower value 1.02 | locus YDL035C, strain GPR1, stronger effect = lower value 1.01 | locus YDL040C, strain nat1, stronger effect = lower value 1.02 | locus YDL074C, strain BRE1, stronger effect = lower value 0.994 | locus YDL101C, strain DUN1, stronger effect = lower value 1 | locus YDL185W, strain tfp1, stronger effect = lower value 0.921 | locus YDL192W, strain arf1, stronger effect = lower value 0.988 | locus YDR001C, strain nth1, stronger effect = lower value 0.964 | locus YDR069C, strain doa4, stronger effect = lower value 1.01 | locus YDR101C, strain arx1, stronger effect = lower value 1.03 | locus YDR137W, strain rgp1, stronger effect = lower value 0.978 | locus YDR150W, strain NUM1, stronger effect = lower value 0.988 | locus YDR159W, strain sac3, stronger effect = lower value 1.01 | locus YDR162C, strain NBP2, stronger effect = lower value 1.02 | locus YDR195W, strain ref2 1.09 | locus YDR297W, strain sur2, stronger effect = lower value 0.993 | locus YDR318W, strain mcm21, stronger effect = lower value 0.993 | locus YDR334W, strain swr1, stronger effect = lower value 0.983 | locus YDR335W, strain msn5, stronger effect = lower value 1.02 | locus YDR388W, stronger effect = lower value 1.01 | locus YDR392W, strain spt3, stronger effect = lower value 1.02 | locus YDR502C, strain sam2, stronger effect = lower value 0.998 | locus YEL003W, strain gim4, stronger effect = lower value 0.993 | locus YEL037C, strain rad23, stronger effect = lower value 0.994 | locus YEL061C, strain CIN8 (second series), stronger effect = lower value 0.975 | locus YEL061C, strain CIN8, stronger effect = lower value 0.98 | locus YER015W, strain faa2, stronger effect = lower value 1.01 | locus YER016W, strain bim1, stronger effect = lower value 0.995 | locus YER110C, stronger effect = lower value 0.985 | locus YER111C, strain swi4, stronger effect = lower value 0.994 | locus YER155C, strain BEM2 (second series), stronger effect = lower value 0.993 | locus YER155C, strain BEM2, stronger effect = lower value 0.998 | locus YER167W, strain BCK2, stronger effect = lower value 1 | locus YFR010W, strain ubp6, stronger effect = lower value 1.02 | locus YGL078C, strain dbp3, stronger effect = lower value 0.99 | locus YGL086W, strain mad1, stronger effect = lower value 1.01 | locus YGL167C, strain pmr1, stronger effect = lower value 1 | locus YGL173C, strain kem1, stronger effect = lower value 1.02 | locus YGL227W, strain vid30, stronger effect = lower value 0.974 | locus YGL240W, strain doc1, stronger effect = lower value 1.02 | locus YGL248W, strain PDE1, stronger effect = lower value 1 | locus YGL253W, strain hxk2, stronger effect = lower value 1.01 | locus YGR078C, strain PAC10, stronger effect = lower value 0.998 | locus YGR135W, strain pre9, stronger effect = lower value 0.963 | locus YGR252W, strain gcn5, stronger effect = lower value 0.956 | locus YHR013C, strain ard1, stronger effect = lower value 1.02 | locus YHR027C, strain rpn1, stronger effect = lower value 1.01 | locus YHR030C, strain SLT2, stronger effect = lower value 0.977 and 0.898 | locus YHR079C, strain IRE1 (second series), stronger effect = lower value 0.991 | locus YHR079C, strain IRE1, stronger effect = lower value 0.857 | locus YHR094C, strain hxt1, stronger effect = lower value 0.999 | locus YHR129C, strain ARP1, stronger effect = lower value 1.01 | locus YHR142W, strain chs7, stronger effect = lower value 1.02 | locus YHR200W, strain rpn10, stronger effect = lower value 0.995 | locus YIL066C, strain RNR3, stronger effect = lower value 0.996 | locus YIL073C, strain SPO22, stronger effect = lower value 0.977 | locus YIL125W, strain kgd1, stronger effect = lower value 0.997 | locus YIR030C, strain dcg1, stronger effect = lower value 0.987 | locus YJL092W, strain hpr5, stronger effect = lower value 0.969 | locus YJL095W, strain BCK1 (second series), stronger effect = lower value 0.981 | locus YJL095W, strain BCK1, stronger effect = lower value 1 and 0.908 | locus YJL115W, strain asf1, stronger effect = lower value 0.998 | locus YJL129C, strain trk1, stronger effect = lower value 1.02 | locus YJL134W, strain LCB3, stronger effect = lower value 1 | locus YJL154C, strain vps35, stronger effect = lower value 0.99 | locus YJL164C, strain tpk1, stronger effect = lower value 0.999 | locus YJL166W, strain qcr8, stronger effect = lower value 1.01 | locus YJL168C, strain set2, stronger effect = lower value 1.02 | locus YJL187C, strain SWE1 (second series), stronger effect = lower value 0.998 | locus YJR043C, strain POL32, stronger effect = lower value 1
